Potency and affinity values are given separately. Active and inactive are the calls of the source.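 The calls were made as follows: active = viability loss whose fitted half-maximal concentration is at most twice the top valid tested dose; inconclusive = flat curve with 30 to 70% loss, or poor fit; inactive = the rest.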
Test: HepG2 cell cytotoxicity, dose response, cytotoxicity control, ATP luminescence, cherry-pick, set 6 (AID 1053125);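 also: negative values mean loss of viability signal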
Conditions: HepG2 viability, ATP luminescence (CellTiter-Glo), 72 h; series mostly up to 26 µM

Row | Compound | outcome
1 | CC(=O)Oc1ccc2cc(-c3nc4ccccc4n3C)c(=O)oc2c1 | inactive
2 | COc1ccc(C2C3=C(CCCC3=O)N(CC(=O)O)C3=C2C(=O)CCC3)cc1 | inactive
3 | O=C(O)c1ccc(N2N=C(c3ccccc3)CC2c2ccccc2)cc1 (stereo not drawn) | inactive
4 | O=C(Nc1ccc(-c2ccco2)cc1)C1CCCN(Cc2ccco2)C1 (stereo not drawn) | inactive
5 | CC(=O)c1cc2ccc(O)cc2oc1=O | inactive
6 | CCn1c2ccccc2c(=O)c2ccccc21 | inactive
7 | CCOC(=O)c1c2ccc(OCC(=O)NN)cc2n2ccccc12 | inactive
8 | CC(C)CCN(CCC(C)C)CC(O)Cn1c2ccccc2c(=O)c2ccccc21 (stereo not drawn) | inactive
9 | N#Cc1ccc(OCC(=O)OCC(=O)N2CCc3ccccc32)cc1 | inactive
10 | CCCn1c(=N)c(S(=O)(=O)c2ccccc2)cc2c(=O)n3ccccc3nc21 | inactive
11 | Cc1ccc2nc3c(cc(C(N)=S)c(=N)n3CCCOC(C)C)c(=O)n2c1 | inactive
12 | CCOc1ccc2nc(NCCCNC(=O)c3cc(OC)c(OC)c(OC)c3)c(C#N)cc2c1 | inactive
13 | C=Cc1ccc(Cn2c(C)c(C(=O)NCc3cccc(C)c3)sc2=O)cc1 | inactive
14 | Cc1ccc(S(=O)(=O)c2cc3c(=O)n4ccccc4nc3n(C)c2=N)cc1 | inactive
15 | Cc1c(O)ccc2cc(S(=O)(=O)c3ccccc3)c(=O)oc12 | inactive
16 | CCn1c(=N)c(C(=O)NCCCOC)cc2c(=O)n3cccc(C)c3nc21 | inactive
17 | Cc1cccn2c(=O)c3cc(C(=O)NCC4CCCO4)c(=N)n(CC4CCCO4)c3nc12 (stereo not drawn) | inactive
18 | O=C(/C=C/c1ccccc1)C1=C(O)C(=O)N(CCO)C1c1ccc2c(c1)OCO2 (stereo not drawn) | inactive

From PubChem BioAssay AID1053125 (Broad Institute, 2014)
